The values that follow come from PubChem BioAssay AID1508625 (Wald Lab, School of Medicine, Case Western Reserve …, 2021).

The nature of the experiment: small molecules boosting NK-mediated OVCAR3 lysis – imaging, primary NK cells, calcein-AM imaging, primary screen (AID 1508625).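 For z-score: more negative robust z means stronger NK killing of tumor cells.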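 Note: compound given to NK cells 16 h before adding targets at 1.5 to 1 ratio.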 The settings on record: OVCAR3 lysis by primary NK cells, at 5 µM; z-score: measured here: robust Z-score, single-point normalisation.

Turning to `O=C(Nc1ccccc1C(=O)O)c1cc(S(=O)(=O)Nc2ccc(Br)cc2)ccc1Cl`, the corrected activity, negative = more killing was -14.5% and the z-score is -3.06.
Consider `CC(C)NC1CCCc2c1[nH]c1ccc([N+](=O)[O-])cc21` (stereo unspecified), for which the corrected activity, negative = more killing was -0.558% and the z-score is -0.244.
For the compound `CC(=O)Oc1ccc(C(=O)Nc2nc3ccc4ccccc4c3s2)cc1`, the corrected activity, negative = more killing was -1.08% and the z-score is -0.335.
For the compound `COc1ccc(CNC(=O)CSc2nc3cc(Cl)ccc3s2)cc1`, the corrected activity, negative = more killing is -1.73% and the z-score was -0.516.
`Oc1cccc(CN2CCN3CCCC3C2C2CCCCC2)c1` (stereo unspecified): the corrected activity, negative = more killing was -0.454% and the z-score was -0.198.
For the compound `O=C(Nc1ccc(Br)cc1)c1ccc(Cl)c(S(=O)(=O)N2CCCCCC2)c1`, the corrected activity, negative = more killing is -9.39% and the z-score was -2.91.
With `Cc1cc(Cl)ccc1OCC(=O)Nc1cccc2c1C(=O)c1ccccc1C2=O`, the corrected activity, negative = more killing was -3.52% and the z-score was -1.45.
As for `O=C(O)C1C2C=CC(O2)C1C(=O)N1CCC(Cc2ccccc2)CC1` (stereo unspecified), the corrected activity, negative = more killing was -3.25% and the z-score was -1.34.
On to `COc1cc([N+](=O)[O-])ccc1N1C(=O)C2C3C=CC(CC3)C2C1=O` (stereo unspecified), for which the corrected activity, negative = more killing was 0.65% and the z-score was 0.231.
With `CC1CCCC(C(=O)OCc2ccccc2)N1` (stereo unspecified), the corrected activity, negative = more killing is -4.16% and the z-score is -1.64.
In the case of `Cc1ccc(Cl)cc1-n1c(CCC(=O)O)ccc1-c1ccccc1`, the corrected activity, negative = more killing is 1.25% and the z-score was 0.373.
Regarding `Cc1ccc(OCCNC2CCCC2)c(C)c1`, the corrected activity, negative = more killing is 0.166% and the z-score is 0.0921.
With `O=c1c2c(nc3c(-c4ccc(Cl)cc4)c(Cc4ccccc4)[nH]n13)CCC2`, the corrected activity, negative = more killing was -3.87% and the z-score is -2.
Regarding `COc1ccc(-c2n[nH]c(=S)o2)cc1`, the corrected activity, negative = more killing is -4.44% and the z-score was -1.69.
Regarding `CCC1CCCCN1C(=O)c1cc2c(=O)n3ccccc3nc2s1` (stereo unspecified), the corrected activity, negative = more killing was -5.2% and the z-score is -1.47.
With `CC(=O)CC(O)(c1ccccc1)C(F)(F)F` (stereo unspecified), the corrected activity, negative = more killing was 0.173% and the z-score was 0.0551.
With `S=C(c1nc2ccccc2[nH]1)N1CCOCC1`, the corrected activity, negative = more killing was -3.36% and the z-score is -1.07.
For the compound `Cc1ccc(S(=O)(=O)NN=Cc2ccc(I)cc2)cc1`, the corrected activity, negative = more killing was -2.58% and the z-score was -0.82.
For `CC1CCC(NC2CCCc3c2[nH]c2ccc([N+](=O)[O-])cc32)CC1` (stereo unspecified), the corrected activity, negative = more killing is 3.89% and the z-score is 1.7.
Taken in the same sequence, the figures for `O=C(COc1ccc(Cl)cc1)N1CCN(C(=O)c2ccccc2F)CC1` were -1.94% and -0.865.
Take `CCOC(=O)c1sc(N2C(=O)C(=O)C(=C(O)c3ccccc3)C2c2ccc(C(C)(C)C)cc2)nc1C` (stereo unspecified): the corrected activity, negative = more killing is -1.11% and the z-score was -0.48.
`O=[N+]([O-])c1ccc(N2CCCCC2)cc1NCCc1ccccc1`: the corrected activity, negative = more killing was -2.78% and the z-score is -0.86.
Taken in the same sequence, the figures for `CN(C)c1ccc(C=C(C(=O)c2ccccc2)c2nc3ccccc3[nH]2)cc1` were -1.99% and -1.03.
On to `O=C(c1ccccc1F)N1CCN(c2cc(N3CCCCC3)c(F)cc2[N+](=O)[O-])CC1`, for which the corrected activity, negative = more killing was -2.72% and the z-score is -0.843.
On to `CCCCC1CC(CN2C(=O)NC(C)(C)C2=O)OC1=O` (stereo unspecified), for which the corrected activity, negative = more killing was -2.13% and the z-score is -0.811.
Regarding `COC(=O)CCC(=O)NNC(=O)c1ccc(Br)cc1`, the corrected activity, negative = more killing was -3.77% and the z-score was -1.49.
`CCOc1ccc(NC(=O)Cn2c(=O)n(CCc3ccccc3)c(=O)c3c4c(sc32)CCCC4)cc1`: the corrected activity, negative = more killing is -8.33% and the z-score is -2.36.
Take `COc1ccc2c(c1)c(C(C)=O)c(C)n2-c1ccccc1C`: the corrected activity, negative = more killing was -0.941% and the z-score was -0.487.
On the same counts, the results for `COc1ccc(NC(=O)CN(C)S(=O)(=O)c2cccs2)cc1OC` are -4.46% and -1.26.
Take `CCc1ccc(-n2c(CCC(=O)O)ccc2-c2ccc(F)cc2)cc1`: the corrected activity, negative = more killing is -1.11% and the z-score is -0.331.
Regarding `CC(C)(C)c1ccc(C(=O)Nc2ccc(Cl)c(NC(=O)c3ccccc3)c2)cc1`, the corrected activity, negative = more killing was -4.21% and the z-score was -1.49.
For `Cc1ccc(C)c(C(=O)COC(=O)CNS(=O)(=O)c2ccccc2)c1`, the corrected activity, negative = more killing is -1.55% and the z-score was -0.589.
Consider `COC(=O)c1cc(C=O)c(O)c(C=O)c1`, for which the corrected activity, negative = more killing was -2.3% and the z-score is -1.01.
Consider `O=C(Cn1cnc2sc3c(c2c1=O)CCCC3)NCCCC(=O)Nc1ccccc1F`, for which the corrected activity, negative = more killing is -3.19% and the z-score is -1.01.
Consider `CCC(C)NC(=O)Cn1c(=O)n(-c2cc(OC)cc(OC)c2)c(=O)c2sccc21` (stereo unspecified), for which the corrected activity, negative = more killing was -7.6% and the z-score was -2.16.
For the compound `C=CCN1C(=O)C(=Cc2ccc(OCc3ccccc3Cl)c(OC)c2)SC1=S`, the corrected activity, negative = more killing is -6.24% and the z-score is -1.98.
Take `COc1ccccc1C1C(=C(O)c2ccccc2)C(=O)C(=O)N1CC(C)O` (stereo unspecified): the corrected activity, negative = more killing is -4.26% and the z-score is -1.62.
Taken in the same sequence, the figures for `COc1ccc(N2C(=O)c3ccc(C)cc3C2=O)cc1OC` were -6.75% and -2.54.
Regarding `CCOC(=O)Cc1ccc(N(Cc2cccs2)S(=O)(=O)c2ccc([N+](=O)[O-])cc2)cc1`, the corrected activity, negative = more killing was -7.32% and the z-score was -1.98.
On to `Cc1nnc(NC(=O)CSc2nc3c(c(=O)n2-c2ccccc2)SCC3)s1`, for which the corrected activity, negative = more killing is -0.367% and the z-score was -0.0912.
Taken in the same sequence, the figures for `Cc1c(Cl)cccc1N=Cc1ccc(O)cc1` were -1.33% and -0.563.
Take `CC(=O)Nc1ccc(N=Cc2ccc(C)cc2)cc1`: the corrected activity, negative = more killing was -3.8% and the z-score was -0.8.
Regarding `Cc1c(C(=O)O)oc2ccc(S(=O)(=O)N3CCOCC3)cc12`, the corrected activity, negative = more killing is -2.57% and the z-score was -0.692.
As for `C=CCn1c(-c2ccc3[nH]c(C)c(C)c3c2)n[nH]c1=S`, the corrected activity, negative = more killing was -6.13% and the z-score was -2.23.
On the same counts, the results for `CCCC12CN3CC(C)(CN(C1)C(=O)c1ccccc1C3=O)C2=O` are -4.81% and -1.98.
Turning to `COc1ccc(C2=NN(C(=O)c3ccc(Br)o3)C(c3ccc(N(C)C)cc3)C2)cc1OC` (stereo unspecified), the corrected activity, negative = more killing is -3.55% and the z-score was -1.9.
Regarding `O=C(Nc1ccc2c(c1)CCC2)c1ccc2c(=O)n(C3CCCCC3)c(=S)[nH]c2c1`, the corrected activity, negative = more killing was -2.41% and the z-score was -0.766.
Take `CC(Oc1cccc(Cl)c1)C(=O)NC1CC(C)(C)NC(C)(C)C1` (stereo unspecified): the corrected activity, negative = more killing is 0.623% and the z-score was 0.347.
As for `CCCCn1c(=S)[nH]c2cc3ccccc3cc2c1=O`, the corrected activity, negative = more killing is -1.52% and the z-score was -0.403.
Take `CON1C(=O)C(C)(C)N(OC)C(=O)C1(C)C`: the corrected activity, negative = more killing was 2.31% and the z-score is 0.733.
On the same counts, the results for `Cc1ccc(NC(=O)Cc2[nH]c3ccccc3c2Sc2ccccc2)cc1` are -1.55% and -0.584.
Take `Clc1cccc(N2CCN(Cc3cn4c(-c5cccc(Br)c5)nnc4s3)CC2)c1`: the corrected activity, negative = more killing is -6.72% and the z-score was -1.91.
As for `O=C(O)CSCCC(=O)Nc1ccc(F)cc1`, the corrected activity, negative = more killing was -7.17% and the z-score is -1.93.
For the compound `C=CCn1c2ccccc2c2nnc(SCc3[nH]c(C(=O)OCC)c(C)c3C(C)=O)nc21`, the corrected activity, negative = more killing is -1.4% and the z-score is -0.435.
Take `Cc1ccccc1-c1n[nH]c(=S)o1`: the corrected activity, negative = more killing is -4.65% and the z-score was -1.65.
As to `O=C(CSCc1ccccc1F)N1CCc2ccccc21`, the corrected activity, negative = more killing was -9.83% and the z-score was -2.65.
Consider `N#CCCCSc1nnnn1-c1ccccc1`, for which the corrected activity, negative = more killing was -7.28% and the z-score is -2.25.
On the same counts, the results for `S=C1CSc2ccccc2N1` are -1.4% and -0.377.
Take `CC(=O)OC1CC(C)N(C(=O)c2ccccc2)c2ccc(C)cc21` (stereo unspecified): the corrected activity, negative = more killing was -5.57% and the z-score was -1.73.
As for `O=C(c1cccc(F)c1)N1CCCN(C(=O)c2cccc(F)c2)CC1`, the corrected activity, negative = more killing was -4.12% and the z-score was -1.69.
As to `O=S(=O)(c1ccc(Br)c2nsnc12)N1CCC(Cc2ccccc2)CC1`, the corrected activity, negative = more killing is -3.43% and the z-score is -1.06.
On the same counts, the results for `O=C(COc1ccccc1Br)NN=Cc1ccccc1Br` are -7.58% and -2.41.
Turning to `CCCCC1(CC(=O)N2CCOCC2)C(=O)N(c2ccccc2)N(c2ccccc2)C1=O`, the corrected activity, negative = more killing was -2.63% and the z-score was -0.786.
`COc1ccccc1CNC(=O)C(C)Oc1cccc(Cl)c1` (stereo unspecified): the corrected activity, negative = more killing was -1.41% and the z-score is -0.785.
Take `CCOC(=O)C1CCN(c2ccc([N+](=O)[O-])cc2S(=O)(=O)N2CCOCC2)CC1`: the corrected activity, negative = more killing was -3.03% and the z-score was -0.939.
On to `Nc1cc(OC(=O)c2cccs2)nn1S(=O)(=O)c1ccccc1`, for which the corrected activity, negative = more killing was -4.31% and the z-score was -1.37.
On the same counts, the results for `Cc1[nH]c2ccccc2c(=O)c1CN(C)Cc1ccccc1` are 0.566% and 0.175.
Take `CCCn1c(C)nc2c(=O)oc3ccccc3c21`: the corrected activity, negative = more killing is 3.04% and the z-score is 0.943.
Consider `CCCCOc1ccc(C(=O)N2N=C(C)CC2(O)C(F)(F)F)cc1` (stereo unspecified), for which the corrected activity, negative = more killing is -6.48% and the z-score is -2.66.
Regarding `CC1=NN(C(=O)c2ccc(C(N)=O)cc2)C(O)(C(F)(F)F)C1` (stereo unspecified), the corrected activity, negative = more killing was -1.91% and the z-score is -0.786.
On the same counts, the results for `Cc1cc(Cl)ccc1OC(C)C(=O)n1cnc2ccccc21` (stereo unspecified) are -1.02% and -0.42.
`O=C(NN=Cc1cccnc1)c1cc(C2CC2)[nH]n1`: the corrected activity, negative = more killing was -2.36% and the z-score is -1.03.
On to `CCCc1sc(N2CCN(C(=O)c3ccccc3)CC2)nc1-c1ccccc1`, for which the corrected activity, negative = more killing is -5.71% and the z-score is -1.77.
Consider `O=C(CCCOc1ccccc1)N1CCN(c2ccccn2)CC1`, for which the corrected activity, negative = more killing is -1.33% and the z-score is -0.738.
As for `Cc1cc(C)cc(-n2cnc3cc(C(=O)NC4CCCCCC4)ccc32)c1`, the corrected activity, negative = more killing was -4.5% and the z-score was -1.21.
On the same counts, the results for `CC(C(=O)N1CCN(c2ccccc2)CC1)c1ccc([N+](=O)[O-])cc1` (stereo unspecified) are -3.44% and -1.91.
Turning to `CCCc1c(C)c2cc3c(C)coc3cc2oc1=O`, the corrected activity, negative = more killing is -6.81% and the z-score is -2.03.
On to `O=C(Nc1ccccc1Cl)c1cccc([N+](=O)[O-])c1`, for which the corrected activity, negative = more killing is -1.44% and the z-score was -0.51.
